# Screening results (PubChem BioAssay)
# IDE cell activ = human IDE activators in live cells, primary screen, fluorescence polarization, HEK cells, FAbeta-B substrate; FAbeta-B cleavage; 0% vehicle, 100% cell-free pure enzyme wells; activation, % at 5.96 µM; 340,000 tested, 0.073% active; AID 493087, 2011;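 active = activation above the mean of all tested compounds plus 3 SD, set per screening campaign, cut at about 17% in these data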
# Target sequence (P14735 whole entry, looked up): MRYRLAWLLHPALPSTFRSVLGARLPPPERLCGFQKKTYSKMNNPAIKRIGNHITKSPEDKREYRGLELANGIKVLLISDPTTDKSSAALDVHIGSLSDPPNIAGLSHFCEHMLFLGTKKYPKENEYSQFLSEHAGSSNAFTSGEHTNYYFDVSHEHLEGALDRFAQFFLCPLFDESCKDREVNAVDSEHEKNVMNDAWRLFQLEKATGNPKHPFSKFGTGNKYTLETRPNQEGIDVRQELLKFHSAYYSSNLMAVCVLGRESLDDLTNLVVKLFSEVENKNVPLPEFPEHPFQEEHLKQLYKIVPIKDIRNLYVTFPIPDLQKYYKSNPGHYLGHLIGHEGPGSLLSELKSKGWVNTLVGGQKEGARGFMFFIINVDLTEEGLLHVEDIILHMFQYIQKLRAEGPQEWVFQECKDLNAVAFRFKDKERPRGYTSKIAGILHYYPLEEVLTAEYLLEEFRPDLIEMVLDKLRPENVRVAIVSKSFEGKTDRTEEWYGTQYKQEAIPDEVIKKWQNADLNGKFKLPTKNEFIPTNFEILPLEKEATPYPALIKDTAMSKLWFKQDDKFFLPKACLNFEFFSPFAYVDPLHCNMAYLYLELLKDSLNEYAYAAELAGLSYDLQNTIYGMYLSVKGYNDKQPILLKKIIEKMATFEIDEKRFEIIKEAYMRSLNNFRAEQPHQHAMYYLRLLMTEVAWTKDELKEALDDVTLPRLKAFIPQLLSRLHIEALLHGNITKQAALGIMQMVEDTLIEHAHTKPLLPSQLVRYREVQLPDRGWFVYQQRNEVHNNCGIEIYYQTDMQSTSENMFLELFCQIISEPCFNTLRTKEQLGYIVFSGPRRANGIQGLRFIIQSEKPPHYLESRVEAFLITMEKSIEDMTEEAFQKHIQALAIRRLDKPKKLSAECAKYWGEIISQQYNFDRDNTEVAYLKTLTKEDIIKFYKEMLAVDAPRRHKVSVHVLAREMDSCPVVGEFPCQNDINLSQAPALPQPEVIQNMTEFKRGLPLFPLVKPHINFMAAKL
# IDE cell inh = human IDE inhibitors in live cells, primary screen, fluorescence polarization, HEK cells, FAbetaB substrate; Insulin-degrading enzyme (Homo sapiens), P14735; FAbetaB cleavage; inhibition, % at 5.59 µM; 320,000 tested, 0.41% active; AID 434962, 2010;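 active = percent inhibition above the average of all tested compounds plus 3 SD, set per screening campaign, cut at about 16% in these data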;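 also: IDE supplied by intact live HEK cells; FP after avidin binding of uncleaved biotin substrate so inhibition keeps polarization high; 0% = DMSO wells and 100% = 60 µM reference IDE inhibitor Ii1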
# CRFBP-R2 agonist = agonists of CRF-BP/CRF-R2 complex, primary screen, cell-based, HEK293, calcium dye fluorescence, uHTS; CRF-binding protein / CRF receptor 2 complex (human); activation, % at 13.2 µM; 350,000 tested, 0.46% active; AID 588473, 2011; calcium dye fluorescence (FLIPR); percent of saturating CRF peptide response;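 active = activation of at least 50%, plus an integration ratio under a set limit after plate pattern correction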;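 also: plate controls were neutral control wells without compound for no effect and CRF at EC100 for full effect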
# HNF4A DNA FP = change in binding of human HNF4A to DNA, primary screen, biochemical, fluorescence polarization, FITC-DNA | 1 h | activity change, % at 10 µM | AID 1224865, 2016 | 360,000 tested, 0.3% active; in the data active = activity change above about 30%, passing the limit was not always enough
# TPT1 inh = Candida albicans TPT1 enzyme inhibitors, primary screen, biochemical, fluorescence polarization; inhibition, % at 5 µM; 300,000 tested, 0.81% active; AID 1962, 2009; tRNA 2'-phosphotransferase TPT1 (Candida albicans SC5314); recombinant caTPT1, FP RNA substrate dephosphorylation;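 active = inhibition above the mean of all tested compounds plus 3 SD, set per screening campaign, cut at about 24% in these data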;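 also: plate controls were DMSO alone for no effect and ferristatin control at 100 nM for full effect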
# IDE cell inh cf = human IDE inhibitors in live cells, confirmation, fluorescence polarization, HEK cells, FAbetaB substrate; 1,200 tested, 51% active; FAbetaB cleavage; shares compounds with IDE cell inh; inhibition, % at 5.59 µM; AID 435028, 2010;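 active = mean inhibition across triplicate wells above the cutoff set by the earlier primary insulin-degrading enzyme screen, cut at about 16% in these data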;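 also: 0% = DMSO wells and 100% = 60 µM reference IDE inhibitor Ii1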
# HEK293 tox = cytotoxicity in HEK cells, cytotoxicity control for IDE inhibitor project, cell-based, luminescence; shares compounds with IDE cell inh; HEK293 cytotoxicity, ATP luminescence; inhibition, % at 5.59 µM; 1,200 tested, 28% active; AID 449730, 2010; in the data active = inhibition above about 22%;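 also: 0% = vehicle wells and 100% = reference cytotoxic drug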
# An asterisk follows results filed as active; . = no result shown; ! = a repeat was not active. Only some compounds are listed: those with a hit (about 1.4% of all), similar ones and a draw of the others.
SMILES,IDE cell activ,IDE cell inh,CRFBP-R2 agonist,HNF4A DNA FP,TPT1 inh,IDE cell inh cf,HEK293 tox
Cn1c(CN2CCOCC2)nnc1SCC(=O)NCCc1ccccc1,-21,21*,0,2,0,12,6
CCOC(=O)c1c(-c2ccc(C)cc2)csc1/N=C/N(C)C,-3,-4,0,0,2,.,.
CCCCN(C)C(=S)Nc1ccc2nc3n(c(=O)c2c1)CCCCC3,3,-2,3,-2,-4,.,.
CC(C)(C)C(=O)NC(=S)NNC(=O)c1ccncc1,3,-2,1,1,-3,.,.
CCOC(=O)c1cccc(NC(=O)Nc2ccc3c(c2)C(=O)OC3)c1,.,-1,1,2,-3,.,.
O=C(CNC(=O)c1ccc(S(=O)(=O)N2CCCC2)cc1)N/N=C/c1ccc(Cl)cc1Cl,-7,24*,0,1,-3,5,8
O=C(Nc1ccc(-c2nc3ccccc3s2)cc1)c1cc(-n2cnnc2)ccc1Cl,-8,22*,4,1,-3,5,67*
Cc1ccc(Cc2cnc(NC(=O)c3ccco3)s2)cc1,-2,5,1,1,-4,.,.
Oc1cccc2ccc(Nc3ccccn3)nc12,-17,25*,1,-3,2,10,45*
Cc1ccc2oc(NC3=NC4(CCCC4)C4=C(CCCC4=O)N3)nc2c1,.,.,.,-3,.,.,.
CCC1CCCN1Cn1cnc2c([nH]c3ccc(Cl)cc32)c1=O (configuration not stated),-3,17*,-3,2,-2,1,21
O=c1[nH]c(CSc2nc3ccccc3s2)nc2ccccc12,-2,6,-1,2,0,.,.
COc1cc(S(=O)(=O)N2CCCN(C)CC2)ccc1NC(C)=O,1,-1,0,5,0,.,.
O=C(O)c1ccc(Nc2ncnc3c2cnn3Cc2ccccc2)cc1,-18,17*,-2,0,-6,9,4
N#CC1=C(N)NC(=S)C(C(N)=O)C1c1ccccc1F (configuration not stated),-8,27*,1,1,-5,11,6
CCc1ccc(OCC(=O)O/N=C(\N)c2cccnc2)cc1,.,17*,0,-3,-3,3,11
O=c1[nH]oc2cc(Cl)ccc12,4,17*,-1,0,-2,7,4
O=C(N/N=C/c1cccnc1)c1cccc(NC(=O)c2cccc(Br)c2)c1,-14,25*,0,4,-3,17*,8
O=C(c1cccn2c(=O)c3cc(Cl)ccc3nc12)N1CCN(Cc2ccc3c(c2)OCO3)CC1,-39,31*,-1,-1,3,16,14
COc1ccc(C(=O)N2CCC(C(=O)N3CCN(c4ccccc4)CC3)CC2)cc1,-1,4,-2,0,-1,.,.
CCC(C)(C)n1nnnc1C(c1ccc2ncccc2c1)N1CCN(c2nc3ccccc3s2)CC1 (configuration not stated),-10,18*,-2,3,-1,11,26*
COc1ccccc1C(=O)NC(=S)/C=C1/N(C)c2ccccc2C1(C)C,-1,2,0,16,7,.,.
COc1ccccc1CCNC(=O)C(=O)NCCC1CCCCN1S(=O)(=O)c1ccccc1 (configuration not stated),-12,16*,-1,1,0,2,21
C=CCn1c(O)c(N=NC(=S)Nc2cccc(C)c2)c2ccccc21,-4,24*,-1,1,-1,2,82*
COc1ccc2c(=O)c(Oc3ccc(C(=O)O)cc3)c(C(F)(F)F)oc2c1,1,18*,0,2,-2,4,7
SMILES,IDE cell activ,IDE cell inh,CRFBP-R2 agonist,HNF4A DNA FP,TPT1 inh,IDE cell inh cf,HEK293 tox
CCOC(=O)C1CCCN(C(=O)Cn2sc3nc(C)cc(C)c3c2=O)C1 (configuration not stated),-61,19*,-1,-3,3,8,66*
CCc1ccc(C(=O)N/N=C/c2ccc(Cl)cc2Cl)nc1,.,18*,.,.,1,10,8
CCOc1ccccc1-n1c(SCC(N)=O)nnc1-c1cccnc1,-33,17*,-1,1,-5,13,9
CC(=O)N[C@H]1[C@H]([C@H](O)[C@H](O)CO)O[C@](O)(C(=O)O)C[C@@H]1O,3,.,1,4,.,.,.
N=C1/C(=C\c2ccc(OC(=O)c3ccco3)cc2)C(=O)N=C2SC=NN12,5,.,1,3,.,.,.
CC1(C(=O)Nc2ccc3c(c2)OCCO3)CCN1C(=O)Cc1ccc(-c2ccccc2)cc1 (configuration not stated),.,.,.,-2,.,.,.
O=C(/C=C/Nc1ccc(S(=O)(=O)Nc2cnc3ccccc3n2)cc1)c1ccccc1,6,0,0,4,2,.,.
COc1c(O)ccc(/C=C(\C#N)c2nc3ccccc3[nH]2)c1[N+](=O)[O-],4,17*,2,8,5,3,4
Oc1cc(-n2cccn2)c(O)cc1-n1cccn1,-32,36*,0,-3,0,7,39*
N/C(Cc1ccc(Cl)c(Cl)c1)=N\OC(=O)c1ccc(Br)o1,-5,1,0,0,4,.,.
COc1cc(OC)c(OC)cc1/C=N/Nc1nc2ccccc2[nH]1,-1,1,0,0,1,.,.
CCC(C)Nc1nc2c(C)cccn2c(=O)c1C=Nc1ccc(OC)cc1 (configuration not stated),1,-3,1,0,0,.,.
O=C(N/N=C/C=C\c1ccccc1[N+](=O)[O-])c1cccs1,4,6,0,-2,-3,.,.
Cc1ccc(C)c(OCC(=O)O/N=C(\N)c2cccnc2)c1,-6,4,0,-1,1,.,.
O=C(N/N=C/c1cccnc1)c1cc2ccccc2o1,2,-2,-2,1,-2,.,.
